Reference: PubChem BioAssay AID1030 (National Center for Advancing Translational Sciences (NCATS), 2008)
The campaign covered roughly 220,000 compounds. About 16,000 (7.3%) were called active. About 25% were inconclusive and are not listed. Calls follow the shape of the dose curve; as a rule, active = well fitted inhibition curve with a large enough effect (not every such curve was filed as active); inconclusive = small, poorly fitted or top-dose-only effect, or another doubt; inactive = no such curve, though single readings can be large or run the other way. The entries come from a sample that favours actives as a whole.

Molecular target: Aldehyde dehydrogenase 1A1 (Homo sapiens) (UniProt P00352)
Assay: qHTS Assay for Inhibitors of Aldehyde Dehydrogenase 1 (ALDH1A1);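 as to activity, negative = inhibition: plate controls were no enzyme wells and a reference inhibitor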
Conditions: Purified ALDH1A1, NADH fluorescence, propionaldehyde substrate; series mostly up to 75.3 µM
Potency is read from the fitted curve at half-maximal effect.

Chain of Aldehyde dehydrogenase 1A1 (Homo sapiens) (P00352 whole entry, looked up): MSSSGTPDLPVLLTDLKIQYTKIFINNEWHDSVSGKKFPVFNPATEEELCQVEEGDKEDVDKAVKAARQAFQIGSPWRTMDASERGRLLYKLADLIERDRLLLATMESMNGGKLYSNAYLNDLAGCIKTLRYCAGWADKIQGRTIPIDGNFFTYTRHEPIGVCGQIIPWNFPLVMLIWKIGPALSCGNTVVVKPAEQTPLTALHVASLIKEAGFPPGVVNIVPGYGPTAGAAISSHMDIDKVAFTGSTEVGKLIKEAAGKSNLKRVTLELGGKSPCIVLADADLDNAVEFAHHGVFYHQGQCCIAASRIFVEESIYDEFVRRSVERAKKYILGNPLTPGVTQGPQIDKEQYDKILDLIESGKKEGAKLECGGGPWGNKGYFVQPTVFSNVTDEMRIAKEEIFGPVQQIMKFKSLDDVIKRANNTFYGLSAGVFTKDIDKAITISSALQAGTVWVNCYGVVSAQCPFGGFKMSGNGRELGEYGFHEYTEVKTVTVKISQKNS

Potency, active:
CCN1CCN(CC(=O)c2cc(OC)c(OC)c(OC)c2)CC1 28.2 µM
Cc1cccc(-n2c(N)c(C(=O)N3CCN(C)CC3)sc2=S)c1 22.4 µM
CCOC(=O)c1c(NC(=O)CCl)sc(C(=O)N(CC)CC)c1C 10 µM
CS(=O)(=O)N1CCN(c2ccc(C(=O)NC3C4CC5CC(C4)CC3C5)cc2[N+](=O)[O-])CC1 (configuration not stated) 14.1 µM
Cc1ccccc1OCc1nnc(SCC(=O)N2c3ccccc3Sc3ccc(Cl)cc32)o1 10 µM
CC1=C/C(=N\OS(=O)(=O)c2ccccc2)C=CC1=O 11.2 µM
O=C(O)c1cccc(S(=O)(=O)Nc2ccc(O)cc2Sc2nc3ccccc3s2)c1 22.4 µM
Cc1cccc(NC(=O)CSC(N)=O)c1C 7.08 µM
CCn1c(=S)[nH]c2sc3c(c2c1=O)CCCCC3 22.4 µM
CC(C)c1ccc(N2CCN(C(=O)c3ccccc3NC(=O)/C=C(\C(=O)O)c3ccccc3)CC2)cc1 22.4 µM
CCOC(=O)C1=C(C)NC(=S)NC1c1cccs1 (configuration not stated) 3.16 µM
O=Cc1c(Cl)cccc1Cl 14.1 µM
Cc1ccccc1/[N+]([O-])=C/c1ccncc1 3.98 µM
COc1ccc(/C=C(\C#N)C(=O)ONC2=NCCCCC2)cc1 35.5 µM
COc1ccc(C(=O)COC(=O)c2ccc3ccccc3n2)cc1 17.8 µM
O=C(CSc1ccc([N+](=O)[O-])cn1)Nc1ccc(N2CCOCC2)c(Cl)c1 22.4 µM
Cc1ccc(N2C(=O)CC(Sc3ncn[nH]3)C2=O)cc1 (configuration not stated) 11.2 µM
Cc1cc(C(=O)COC(=O)c2cccs2)c(C)n1-c1c(C)n(C)n(-c2ccccc2)c1=O 20 µM
Cc1[nH][nH]c(=O)c1C(c1ccc(-c2ccc(Cl)cc2)o1)c1c(C)[nH][nH]c1=O 22.4 µM
C=C(C)Cn1c(SCC(=O)NCc2ccco2)nc2sc3c(c2c1=O)CCC3 11.2 µM
COc1ccc(Nc2nc(N)nc(CSC(=S)N3CCC(C)CC3)n2)cc1 3.16 µM

Potency, inactive:
CCOC(=O)CNC(=O)N1c2ccccc2Sc2ccccc21
CC(OC(=O)c1ccccc1OCc1ccc(Cl)cc1)C(N)=O (configuration not stated)
Cc1cc(C)cc(NC(=O)N(C)Cc2ccccc2)c1
CCn1cnc2scc(-c3ccc(C)c(C)c3)c2c1=O
C=C(C)Cn1c(N2CCN(CC)CC2)nc2c1c(=O)[nH]c(=O)n2C
CC1(C)CCCC2=C1CC1C(=O)N(c3ccccc3)C(=O)C1C2 (configuration not stated)
CCN(CCn1cccn1)C(=O)CC1C(=O)NCCN1Cc1cccc(OC)c1OC (configuration not stated)
NS(=O)(=O)c1ccc(CCNC(=O)c2ccc([N+](=O)[O-])cc2[N+](=O)[O-])cc1
O=C(CSCc1ccc(Cl)cc1)N1CCN(Cc2ccc3c(c2)OCO3)CC1
COC(=O)[C@H](Cc1ccccc1)NC(=O)[C@@H]1C[C@H]1[C@@H](NC(=O)OCc1ccccc1)c1ccccc1
COC(=O)c1cc(=O)n(-c2c(Cl)cc(C(F)(F)F)cc2Cl)[nH]1
Fc1cccc(CSc2nnc3ccc(-c4ccncc4)nn23)c1
CN1CCN(CC(=O)Nc2cccc([N+](=O)[O-])c2)CC1
N=C1C(c2nc3ccccc3[nH]2)=C(O)CN1NC(=O)c1c[nH]c2ccccc12
CC1CCCN(CC(O)COCc2ccccc2)C1 (configuration not stated)
CC(C)(C)C1CCC(C(=O)Nc2cccnc2)CC1 (configuration not stated)
COc1ccc(CN2CCCC(C(=O)c3ccc(Cl)cc3)C2)cc1Cn1cncn1 (configuration not stated)
COc1ccc(NC(=O)CN2CCN(S(=O)(=O)c3ccc(F)cc3)CC2)cc1Cl
COc1cccc(-n2c(=S)[nH]c3c(oc4ccccc43)c2=O)c1
COCCCNC(=S)NC(=O)c1ccccc1
COc1ccccc1CC(NC(C)=O)C(=O)NC1CCN(C(=O)Nc2ccccc2Cl)CC1 (configuration not stated)
Cc1nc(S(=O)(=O)c2ccc(Br)cc2)nc2c1CCC2
CC(C)(C)OC(=O)N/N=C/c1cn(-c2ccccc2)nc1-c1cccnc1
CCCN(CCC)c1ccc(C(O)c2nnc(-c3ccccc3)o2)cc1 (configuration not stated)
Nc1c(Cl)cc(S(N)(=O)=O)cc1S(N)(=O)=O
Cc1cccc(N2CC(C)Cn3c2nc2c3c(=O)n(CC(=O)OCc3ccccc3)c(=O)n2C)c1 (configuration not stated)
O=C(CCCn1c(=O)c2sccc2n(CC(=O)NCC2CCCO2)c1=O)NCc1ccco1 (configuration not stated)
N=c1c2c3c(sc2nc2n1CCCCC2)CCCC3
CC(C)C(=O)Nc1c(O)c2ccccc2[nH]c1=O
CN1/C(=C\C(=O)c2cccnc2Cl)C(C)(C)c2ccccc21
Cc1cc(N2CCOCC2)nc2ccc(NC(=S)N3CCN(Cc4ccccc4)CC3)cc12
Fc1ccc(N2CCN(Cc3cnc(Oc4ccc(Br)cc4)s3)CC2)cc1
O=C(NCCCN1CCN(Cc2ccccc2)CC1)C1CCN(S(=O)(=O)N2CCCC2)CC1
Cc1ccc(OC(=O)CCC(=O)Nc2ccc(Br)cc2)cc1
COc1ccc(OCC(=O)Nc2ccc(N3CCC(C)CC3)cc2)cc1
O=c1[nH]c(CN2CCOCC2)nc2cc(Cl)ccc12
Cc1cc(C)cc(OCC(=O)NCc2cc(C)nc3ccccc23)c1
CCNC(=S)Nc1ccc(OC(F)(F)F)cc1
Cc1noc(C)c1/C=N/Nc1ccc2ccccc2n1
CC(=O)N1c2ccccc2N(Cc2ccc([N+](=O)[O-])cc2)C(=O)C1(C)C
COc1cc([C@H](Cc2ccccc2)NC(C)=O)oc(=O)c1
CCOC(=O)Nc1ccccc1N1C(=O)c2ccccc2C1=O
Cc1ccc(C(=O)NNC(=O)c2cccs2)cc1
COC(=O)C(C(=O)OC)[C@@H](NC=O)c1ccccc1
CCOCCCNC(=O)c1c[nH]c2cc(C)ccc2c1=O
N#Cc1ccc(COC(=O)Cn2nnc(-c3ccccc3)n2)cc1
O=C(c1ccco1)N1CCN(c2cccc(Cl)c2)CC1
O=C(CSc1ncn[nH]1)Nc1nsc(-c2ccccc2)n1
CCCCN(C)CCC(=O)Nc1ccc(Cl)cc1
CCOc1cc(/C=N/O)cc(Br)c1OC
O=C1C(Cl)=C(N2CCOCC2)C(=O)N1c1ccccc1
CCOc1ccc2sc(NS(=O)(=O)c3ccc(N)cc3)nc2c1
CCn1nnc(NC(=O)c2c(OC)cccc2OC)n1
CSCCC(NC(=O)c1cc([N+](=O)[O-])cc([N+](=O)[O-])c1)c1nc2ccccc2[nH]1 (configuration not stated)
CCOc1ccc(/C=N/NC(N)=S)cc1
O=C(CCC(=O)N1CCN(S(=O)(=O)c2ccccc2)CC1)NC1CCCc2ccccc21 (configuration not stated)
CCCCCCCCCCCCC(NC(C)=O)(C(=O)OCC)C(=O)OCC
CCSc1nnc(NC(=O)Cc2ccccc2OC)s1
COc1ccc(C(=O)N2CCC(C(=O)Nc3ccc(C)cc3)CC2)cc1
CCNC(=S)NNC(=O)C1CCN(Cc2ccccc2)CC1
CCCCC/C=C\C/C=C\CCCCCCCCCC(=O)O
COC(=O)C1C(=O)NCC1c1ccc(C)cc1 (configuration not stated)
COc1cccc(C2c3[nH]c4ccccc4c3CCN2Cc2cccc(C)n2)c1 (configuration not stated)
COc1ccc(Cl)cc1C(=O)NNC(=S)NC1CCCC1
O=C(/C=C/c1ccccc1)Oc1coc(CSc2ncccn2)cc1=O
C=CCOc1nc2c(c(=O)n(C)c(=O)n2C)n1Cc1ccc(Cl)cc1Cl
Cc1cccc(NC(=O)c2nnn(-c3cccc(C(F)(F)F)c3)c2N)c1
O=C(CCSc1ccccc1)N1CCN(c2ccccc2F)CC1
NC(=O)N1CCc2ccccc21
CCOC(=O)C1CCN(C(=O)Nc2ccc(Cl)cc2)CC1
Cc1ccc(C(=O)N2CCN(C(=O)N3CCOCC3)CC2)cc1
O=C(NCCCN1CCOCC1)c1ccc([N+](=O)[O-])cc1[N+](=O)[O-]
CCC1CCCCN1CCNS(=O)(=O)c1ccc2c(c1)CCN2C(C)=O (configuration not stated)
CC(N=Cc1nc(-c2ccccc2)oc1O)c1ccccc1 (configuration not stated)
Cc1cccc(NC(=O)Nc2nnc(-c3ccccc3)o2)c1
CC(=O)Nc1ccccc1NC(=O)c1cc(C)cc(C)c1
Cc1cc(/C=C(/C#N)C(=O)Nc2ccc(Cl)cc2)c(C)n1-c1cccnc1
Cc1ccc(NC(=O)c2cccnc2C(=O)Nc2ccc(C)cc2)cc1
COc1cc(/C=N/O)cc(Br)c1OCc1cccc(Cl)c1
CCc1ccc(NC(=O)Nc2ccncc2)cc1

activity, negative = inhibition, inactive:
CCCCS(=O)(=O)N1C2=NC(C(=O)OC)=C(C(=O)OC)[C@@H]3N(Cc4ccccc4)c4ccccc4[C@]23C[C@H]1C(=O)OC 1.36% [at 13.5 µM]
